The full ranking holds about 1,700 compounds; the median of “fraction of GFP-LC3-positive cells (≥5 vesicles/cell)” is about 0.43, and the highest 2% start at about 0.81. What follows is part of a selection rich in the highest values, with near analogues and random picks from the rest.
Test system: CbCln3 Δex7/8/Δex7/8 GFP-LC3 cerebellar neuronal cells
Assay: fraction of GFP-LC3-positive cells (≥5 vesicles/cell); higher = more autophagosome accumulation
In short: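 By pin transfer, ~50 nL of compound in DMSO went in duplicate into 384-well plates holding 2 × 10^3 wild-type or mutant CbCln3 cerebellar cells per well that stably express GFP-LC3, followed by 24 h at 33 °C. The final 30 min included Hoechst 33342 and LysoTracker Red, and then came 3.2% PFA fixation and 10× imaging of three fields per well. Each value gives the fraction of cells above a vesicle threshold, averaged across duplicates, with CellProfiler counting GFP-LC3 vesicles and out-of-focus images left out. The threshold is 5 or more vesicles per cell.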

How did the “fraction of GFP-LC3-positive cells” value turn out when `O.Oc1cc(O)c2c(c1)OC(c1ccc(O)c(O)c1)C(O)C2` (racemic) [Catechin-(+,-) hydrate] was run?
Its value is 0.337.

`CC/C=C\C[C@H](O)/C=C/C=C\C/C=C\C/C=C\CCCC(=O)O` was tested. Which “fraction of GFP-LC3-positive cells” value did it give?
Its value is 0.434.

With `CCCCCCCC/C=C/CCCCCCCCC(=O)O` [10(E)-Nonadecenoic acid] as the compound, how does the “fraction of GFP-LC3-positive cells” value read?
The value was 0.516.

With `CCCCCCCC/C=C/CCCCCCCCC(=O)O` [10(Z)-Nonadecenoic acid] as the compound, how does the “fraction of GFP-LC3-positive cells” value read?
Its value is 0.551.

For `NC[C@H]1O[C@H](O[C@H]2[C@H](O)[C@@H](O[C@H]3O[C@H](CO)[C@@H](O)[C@H](N)[C@H]3O)[C@H](N)C[C@@H]2N)[C@H](N)C[C@@H]1O` [Tobramycin], which “fraction of GFP-LC3-positive cells” value is on record?
The value was 0.5.

For `COc1cc(N)c(Cl)cc1C(=O)NC1CCN(Cc2ccccc2)CC1.O=C(O)/C=C\C(=O)O` [Clebopride maleate], which “fraction of GFP-LC3-positive cells” value is on record?
Its value is 0.506.

`CC(C(O)c1ccc(O)cc1)N1CCC(Cc2ccccc2)CC1.O=C(O)C(O)C(O)C(=O)O` (stereo unspecified) [Ifenprodil tartrate] was tested. Which “fraction of GFP-LC3-positive cells” value did it give?
Its value is 0.481.

`Cl.Fc1ccc([C@@H]2CCNC[C@H]2COc2ccc3c(c2)OCO3)cc1` [Paroxetine Hydrochloride] was tested. Which “fraction of GFP-LC3-positive cells” value did it give?
Its value is 0.5.

With `Nc1ccc(S(=O)(=O)Nc2ccc(Cl)nn2)cc1` [Sulfachloropyridazine] as the compound, how does the “fraction of GFP-LC3-positive cells” value read?
Its value is 0.368.

Which “fraction of GFP-LC3-positive cells” value does the source give for `CC1CNc2c(cccc2S(=O)(=O)N[C@@H](CCCNC(=N)N)C(=O)N2CC[C@@H](C)C[C@@H]2C(=O)O)C1` (stereo partly specified) [Argatroban] here?
The value was 0.486.

How did the “fraction of GFP-LC3-positive cells” value turn out when `CCCCC[C@H](O)/C=C/C=C/C=C/[C@@H](O)C/C=C\CCCC(=O)O` [8(S),15(S)-DiHETE all trans] was run?
The value was 0.456.

How did the “fraction of GFP-LC3-positive cells” value turn out when `CCN(CC)CCOC(=O)c1ccc(N)cc1.Cl` [Procaine hydrochloride] was run?
Its value is 0.483.

With `C[C@]12C=CC(=O)C=C1CC[C@@H]1[C@@H]2[C@@H](O)C[C@@]2(C)[C@H]1CC[C@]2(O)C(=O)CO` [Prednisolone] as the compound, how does the “fraction of GFP-LC3-positive cells” value read?
Its value is 0.183.

For `CCCCOc1ccc(C(=O)CCN2CCCCC2)cc1.Cl` [Dyclonine hydrochloride], which “fraction of GFP-LC3-positive cells” value is on record?
The value was 0.322.

`NC(=O)c1cc[n+](CC2=C(C(=O)[O-])N3C(=O)[C@@H](NC(=O)[C@@H](c4ccccc4)S(=O)(=O)[O-])[C@H]3SC2)cc1.[Na+]` [Cefsulodin sodium salt] was tested. Which “fraction of GFP-LC3-positive cells” value did it give?
The value was 0.367.

With `CC1(C)[C@@H](OC(=O)CCC(=O)[O-])CC[C@]2(C)[C@H]3C(=O)C=C4[C@@H]5C[C@@](C)(C(=O)[O-])CC[C@]5(C)CC[C@@]4(C)[C@]3(C)CC[C@@H]12.[Na+].[Na+]` [Carbenoxolone disodium salt] as the compound, how does the “fraction of GFP-LC3-positive cells” value read?
The value was 0.269.

Which “fraction of GFP-LC3-positive cells” value does the source give for `CCCCCCCCCCCCCCCC(=O)NCCc1ccc(O)c(O)c1` [Palmitoyl dopamine] here?
Its value is 0.456.

`CCCSc1ccc2[nH]c(NC(=O)OC)nc2c1` [Albendazole] was tested. Which “fraction of GFP-LC3-positive cells” value did it give?
The value was 0.899.

Which “fraction of GFP-LC3-positive cells” value does the source give for `CCCCc1ccc2[nH]c(NC(=O)OC)nc2c1` [Parbendazole] here?
The value was 0.927.

How did the “fraction of GFP-LC3-positive cells” value turn out when `CCCCCCCCCCCCCCCCCCc1ccc(C(=O)/C=C/C(=O)O)cc1` was run?
The value was 0.48.

Which “fraction of GFP-LC3-positive cells” value does the source give for `COC(=O)Nc1nc2cc(SC(C)C)ccc2[nH]1` [Methiazole] here?
The value was 0.836.

With `COC(=O)Nc1nc2cc(Sc3ccccc3)ccc2[nH]1` [Fenbendazole] as the compound, how does the “fraction of GFP-LC3-positive cells” value read?
The value was 0.648.

How did the “fraction of GFP-LC3-positive cells” value turn out when `NCc1ccccc1CC(=O)N[C@@H]1C(=O)N2C(C(=O)O)=C(CSc3nnnn3CC(=O)O)CS[C@H]12` [Ceforanide] was run?
Its value is 0.519.

`CC1CCc2cc(F)cc3c(=O)c(C(=O)O)cn1c23` (stereo unspecified) [Flumequine] was tested. Which “fraction of GFP-LC3-positive cells” value did it give?
Its value is 0.273.

With `CC1/C=C/C=C/CC/C=C/C=C/C=C/C=C/C(O[C@@H]2O[C@H](C)[C@@H](O)[C@H](N)[C@@H]2O)CC(O)C(C(=O)O)C(O)CC(=O)CC(O)C(O)CCC(O)CC(O)CC(O)CC(=O)OC(C)C(C)C1O` (stereo partly specified) [Nystatine] as the compound, how does the “fraction of GFP-LC3-positive cells” value read?
Its value is 0.294.

Which “fraction of GFP-LC3-positive cells” value does the source give for `CC(=O)Oc1ccccc1C(=O)Oc1ccccc1C(=O)O` [Acetylsalicylsalicylic acid] here?
The value was 0.354.

Which “fraction of GFP-LC3-positive cells” value does the source give for `CC(=O)OCOC(=O)CN(CC(=O)OCOC(C)=O)c1ccccc1OCCOc1ccccc1N(CC(=O)OCOC(C)=O)CC(=O)OCOC(C)=O` here?
The value was 0.851.

With `COc1cc2nc(N3CCN(C(=O)c4ccco4)CC3)nc(N)c2cc1OC.Cl` [Prazosin hydrochloride] as the compound, how does the “fraction of GFP-LC3-positive cells” value read?
The value was 0.669.

With `COc1cc2nc(N3CCN(C(=O)C4CCCO4)CC3)nc(N)c2cc1OC.Cl` (stereo unspecified) [Terazosin hydrochloride] as the compound, how does the “fraction of GFP-LC3-positive cells” value read?
Its value is 0.396.

`COc1cc2nc(N3CCN(C(=O)c4ccco4)CC3)nc(N)c2cc1OC` [prazocin] was tested. Which “fraction of GFP-LC3-positive cells” value did it give?
The value was 0.931.

How did the “fraction of GFP-LC3-positive cells” value turn out when `CCCCC/C=C\C/C=C\C=C\[C@@H](O)C/C=C\CCCC(=O)O` was run?
The value was 0.479.

For `Nc1nc2c(ncn2COCCO)c(=O)[nH]1` [Acyclovir], which “fraction of GFP-LC3-positive cells” value is on record?
The value was 0.421.

`CCCOc1ccccc1-c1nc2[nH]nnc2c(=O)[nH]1` [zaprinast] was tested. Which “fraction of GFP-LC3-positive cells” value did it give?
Its value is 0.222.

How did the “fraction of GFP-LC3-positive cells” value turn out when `Nc1nc2[nH]nnc2c(=O)[nH]1` [Azaguanine-8] was run?
Its value is 0.845.

`CN(C)CCOC(c1ccccc1)c1ccccc1.Cl` [Diphenhydramine hydrochloride] was tested. Which “fraction of GFP-LC3-positive cells” value did it give?
The value was 0.531.

`CCCCC[C@H](O)/C=C/C=C\C/C=C\CCCCC(=O)O` was tested. Which “fraction of GFP-LC3-positive cells” value did it give?
The value was 0.403.

With `CCCCC(CC)CNC(=N)NC(=N)NCCCCCCNC(=N)NC(=N)NCC(CC)CCCC.Cl.Cl` (stereo unspecified) [Alexidine dihydrochloride] as the compound, how does the “fraction of GFP-LC3-positive cells” value read?
The value was 0.537.

With `CCCNC(C)C(=O)Nc1ccccc1C.Cl` (stereo unspecified) [Prilocaine hydrochloride] as the compound, how does the “fraction of GFP-LC3-positive cells” value read?
Its value is 0.359.

How did the “fraction of GFP-LC3-positive cells” value turn out when `C=CCOc1ccccc1OCC(O)CNC(C)C.Cl` (stereo unspecified) [Oxprenolol hydrochloride] was run?
The value was 0.366.

Which “fraction of GFP-LC3-positive cells” value does the source give for `Cl.OCCN1CCN(CC/C=C2/c3ccccc3Sc3ccc(Cl)cc32)CC1` [Zuclopenthixol hydrochloride] here?
Its value is 0.542.

For `O=c1cc(-c2ccc(O)cc2)oc2cc(O)cc(O)c12` [Apigenin], which “fraction of GFP-LC3-positive cells” value is on record?
Its value is 0.432.

`CCCCCC(=O)/C=C/[C@H]1[C@H](O)CC(=O)[C@@H]1C/C=C\CCCC(=O)O` [15-Keto-prostaglandin E2] was tested. Which “fraction of GFP-LC3-positive cells” value did it give?
Its value is 0.471.

Which “fraction of GFP-LC3-positive cells” value does the source give for `NS(=O)(=O)c1cc2c(cc1Cl)N=C(CSCc1ccccc1)NS2(=O)=O` [Benzthiazide] here?
The value was 0.293.

With `CS(=O)(=O)Nc1ccc([N+](=O)[O-])cc1Oc1ccccc1` [Nimesulide] as the compound, how does the “fraction of GFP-LC3-positive cells” value read?
Its value is 0.391.

With `CC(C)NC[C@H](O)c1ccc(O)c(O)c1.Cl` [(-)-Isoproterenol hydrochloride] as the compound, how does the “fraction of GFP-LC3-positive cells” value read?
Its value is 0.349.

For `CN(C(=O)C(Cl)Cl)c1ccc(OC(=O)c2ccco2)cc1` [Diloxanide furoate], which “fraction of GFP-LC3-positive cells” value is on record?
The value was 0.372.

Source: the supplement of paper PMC6953052
